The source of these data is PubChem BioAssay (NCATS).

For assay [1], the target named is Guanine nucleotide-binding protein G(i) subunit alpha-1 (Homo sapiens) (UniProt P63096). As to the kind of experiment: qHTS Assay for Inhibitors of RGS12 GoLoco Motif Activity (Green Fluorophore) (AID 879).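 Further: 0% = labeled peptide with Gαi1 and full inhibition = labeled peptide alone without protein; negative values mean loss of peptide binding seen as reduced polarization.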 To be noted: Galphai1/FITC-RGS12 GoLoco peptide, fluorescence polarization; series mostly up to 57.1 µM. The gist of the method:
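A drop in FITC polarization marked displacement of the FITC-tagged RGS12 GoLoco peptide (10 nM) from Gαi1 (50 nM). Compounds were incubated 10 min at room temperature in Tris pH 7.5 buffer containing 150 mM NaCl, 0.1 mM GDP and 0.05% NP40; unlabeled peptide titration served as control.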

Assay [2] can be described thus: Counterscreen for APE1 Inhibitors: Fluorescent Dye Displacement Validation Assay (AID 1707).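 Further: plate controls were ThO with dsDNA and no compound for no effect and ThO without dsDNA for full effect.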 To be noted: fluorescent dye displacement from DNA; series mostly up to 57.1 µM. Summed up: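 Signal: ThO fluorescence (ex 480 nm/em 540 nm) on binding 50 nM dsDNA; displacement by test compound reduces it. Conditions: 250 nM dye, 50 mM Tris-HCl pH7.5, 2 mM MgCl2, 50mM NaCl, 0.01% Tween-20.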

Assay [3] in a line: qHTS for differential inhibitors of proliferation of Plasmodium falciparum line 7G8 (AID 1815).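 Further: potency means the concentration at half of the fitted maximal effect; parasite growth measured after three days of incubation.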 To be noted: Plasmodium falciparum 7G8 proliferation inhibition; series mostly up to 28.7 µM.
Assay [4] can be described thus: qHTS for differential inhibitors of proliferation of Plasmodium falciparum line D10 (AID 1877).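 Further: parasites grown with compound for 72 h before DNA staining; plate controls were vehicle wells for no effect and reference inhibitor wells for full effect.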 To be noted: series mostly up to 28.7 µM.
Assay [5] in a line: qHTS for differential inhibitors of proliferation of Plasmodium falciparum line Dd2 (AID 1882).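 Further: compound exposure of 72 h on infected erythrocytes; plate controls were DMSO vehicle for no effect and 0.29 µM artemisinin for full effect; nearly all actives have a fitted effect of over 65% in size.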 To be noted: Potency: Plasmodium falciparum Dd2 proliferation inhibition; series mostly up to 28.7 µM. Summed up:
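RBC culture, 0.3% parasitemia / 2.5% Hct final; cpd added by pin tool in DMSO; 72 h, 37 C, 5% CO2; lysis buffer + SYBR Green I, o/n RT dark; FI 485/535; norm. to artemisinin 0.29 uM and DMSO.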

A short description of assay [6]: qHTS for differential inhibitors of proliferation of Plasmodium falciparum line W2 (AID 1883).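 Further: potency means the concentration at half of the fitted maximal effect; parasites grown with compound for 72 h before lysis and staining.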 To be noted: Potency: Plasmodium falciparum W2 proliferation inhibition; series mostly up to 28.7 µM.
The nature of assay [7]: qHTS Assay for Modulators of Human Peripheral Myelin Protein 22 (PMP22) Expression/Activity (AID 1967; active means well fitted curve in the direction sought with a large enough effect in the signal ratio; the % refers to the signal ratio;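 further: 0% = untreated cells and 100% end not stated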). To be noted: Cell-based PMP22 reporter, dual-color luciferase ratio, 0% = compound-free control cells, mouse Pmp22 promoter in mouse Schwann cells; series mostly up to 115 µM. The gist of the method:
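MSC80 mouse Schwann cells stably carrying Pmp22 promoter–green click beetle luciferase plus EF-alpha–red luciferase control were dosed for 24h at 37 °C. Dual-colour luminescence was filter-overlap corrected; %Activity came from green/red ratio versus untreated cells.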

In assay [8] the target is RecQ-like DNA helicase BLM (Homo sapiens) (UniProt P54132). The assay can be described thus: qHTS Validation Assay for Inhibitors of Bloom's syndrome helicase (BLM) (AID 2364). Further: potency means the concentration at half of the fitted maximal effect. To be noted: BLM helicase DNA unwinding, fluorescence, in vitro; series mostly up to 57.1 µM. The gist of the method:
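Forked 20-bp duplex substrate (200 nM, TAMRA/BHQ-2) plus 2 mM ATP added after 15 min compound preincubation with 50 nM enzyme, pH 8.0, poly(dI-dC) 2.5 ug/ml. Strand separation followed by fluorescence (525/598 nm) over 2 h, normalized to enzyme-free and DMSO controls.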

The nature of assay [9]: Validation screen for small molecules that induce DNA re-replication in MCF 10A normal breast cells (AID 463097). Further: potency means the concentration at half of the fitted maximal effect; nearly all actives have a fitted effect of over 60% in size. To be noted: MCF 10A cells, DNA re-replication phenotype imaging; series mostly up to 46.1 µM. The gist of the method:
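Readout: Hoechst nuclear fluorescence intensity, 405 ex / 500-530 em, by scanning plate imager; re-replication scored as increase in nuclei with elevated DNA content. Cells exposed to compound 48 hr, 37 C, 5% CO2 beforehand.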

In assay [10] the target is M-phase phosphoprotein 8 (Homo sapiens) (UniProt Q99549). The assay can be described thus: qHTS Validation Assay for Inhibitors for MPP8 Chromodomain Interactions with Methylated Histone Tails (AID 488949). Further: potency means the concentration at half of the fitted maximal effect; nearly all actives have a fitted effect of over 55% in size. To be noted: AlphaScreen MPP8 binding to H3K9me3 peptide; series mostly up to 114 µM. The gist of the method: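 MPP8 (50 nM) was preincubated with biotinylated H3(1-18)K9me3 peptide (50 nM) in PBS pH 7.4, 0.01% Tween-20 for 30 min at room temperature, then with compounds for 30 min; binding was detected by AlphaScreen.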

Assay [11] deals with Thyrotropin receptor (Homo sapiens) (UniProt P16473). The assay can be described thus: qHTS Assay for Antagonists of the Thyroid Stimulating Hormone Receptor (AID 488980). Further: 0% is about no effect. To be noted: TSHR-expressing cells, cAMP antagonist read-out; series mostly up to 57.5 µM. The gist of the method: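 HEK293 cells transfected with human TSHR, suspended in HEPES-buffered HBSS with 70 uM RO 20-1724, were treated with compounds plus TSH at EC80 (4 nM final). cAMP was measured by competitive HTRF (cryptate anti-cAMP antibody, cAMP-d2 acceptor).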

The target in assay [12] is Thyrotropin-releasing hormone receptor (Homo sapiens) (UniProt P34981). The assay can be described thus: qHTS for Small Molecule Agonists and Allosteric Enhancers of Human TRH Receptor: Validation Screen for Agonists (AID 493127;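 active means calcium activation more than 3 SD above the typical response in the agonist read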;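 further: intracellular calcium rise by fluo-8 fluorescence before TRH EC20 addition; 0% is about no effect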). To be noted: TRH receptor agonist cell assay; at 2 µM; stronger effect = higher value. Summed up:
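Kinetic fluorescence assay of agonist-induced calcium release: overnight-plated TRHR cells, room-temperature fluo-8 loading, baseline then compound addition with per-second reads.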

In assay [13] the target is Galactokinase (Homo sapiens) (UniProt P51570). The assay can be described thus: qHTS Validation Assay for Inhibitors of Human Galactokinase (GALK) (AID 493189). Further: 0% is about no effect. To be noted: purified human GALK enzyme activity, qHTS 7-point titration; series mostly up to 57.5 µM. Summed up: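 GALK (5 nM) with 35 uM ATP and 100 uM galactose in HEPES pH8.0, MgCl2, NaCl, DTT, BSA; 1 h at room temperature. Residual ATP read by Kinase-Glo Plus luminescence after 10 min.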

A short description of assay [14]: Validation screen for small molecules that induce DNA re-replication in SW480 colon adenocarcinoma cells (AID 504364). Further: 0% is about no effect. To be noted: DNA re-replication phenotype (high-content imaging); series mostly up to 46.1 µM. Summed up:
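Hoechst-stained SW480 nuclei, imaged at 405 nm excitation after 48 hr compound exposure, were counted for elevated DNA content as the re-replication signal.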

Assay [15] can be described thus: qHTS profiling of the MIPE4 collection as inhibitors of Plasmodium falciparum (3D7) proliferation (AID 743344; call rule not given here;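 further: scaled between DMSO vehicle wells and 0.29 µM artemisinin as full inhibition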). To be noted: P. falciparum 3D7 in erythrocytes, SYBR Green DNA fluorescence, 72 h; at 28.5 µM (top of the series). The gist of the method: (§1)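 Parasite DNA was quantified by SYBR Green I fluorescence (ex 485, em 535 nm) after overnight lysis in saponin/Triton buffer at room temperature. Cultures at 0.3% parasitemia and 2.5% hematocrit were first exposed to compound for 72 h at 37 C; signals were normalised to artemisinin (0.29 uM) and vehicle wells.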

Assay [16] in a line: qHTS profiling of the MIPE4 collection as inhibitors of Plasmodium falciparum (DD2) proliferation (AID 743345; call rule not given here). To be noted: P. falciparum Dd2 in erythrocytes, SYBR Green DNA, 72 h; at 28.5 µM (top of the series). The gist of the method: as §1
A short description of assay [17]: qHTS profiling of the MIPE4 collection as inhibitors of Plasmodium falciparum (DD2) proliferation (Rep 2) (AID 743346; call rule not given here). To be noted: P. falciparum Dd2 in erythrocytes, SYBR Green DNA, 72 h; at 28.5 µM (top of the series). Summed up: as §1
Assay [18] is described as follows: qHTS profiling of the MIPE4 collection as inhibitors of Plasmodium falciparum (HB3) proliferation (AID 743347; call rule not given here;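 further: plate controls were DMSO vehicle wells for no effect and artemisinin wells for full effect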). To be noted: P. falciparum HB3 in erythrocytes, SYBR Green DNA, 72 h; at 28.5 µM (top of the series). The gist of the method: as §1
Assay [19] addresses Rap guanine nucleotide exchange factor 4 (Homo sapiens) (UniProt Q8WZA2). The assay can be described thus: Confirmatory qHTS for antagonist of cAMP-regulated guanine nucleotide exchange factor 4 (EPAC2) (AID 1645885). Further: potency means the concentration at half of the fitted maximal effect; nearly all actives have a fitted effect of over 25% in size. To be noted: EPAC2 Rap1B-BODIPY-GDP exchange fluorescence, biochemical; series mostly up to 114 µM.
Assay [20] concerns the target Cytochrome P450 2D6 (Homo sapiens) (UniProt P10635). The assay can be described thus: qHTS Assay for Inhibitors and Substrates of Cytochrome P450 2D6 (AID 891). Further: potency means the concentration at half of the fitted maximal effect; nearly all actives have a fitted effect of over 60% in size. To be noted: recombinant CYP2D6, luciferin-ME EGE luminescence; series mostly up to 57.1 µM. Summed up: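 Luminescent read-out of luciferin formed by 5 nM human CYP2D6 demethylating 30 uM Luciferin-ME EGE (Km level) over 60 min at room temperature after NADPH regeneration addition. Data normalized to full inhibition by 1.43 uM quinidine.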

SMILES strings stand for the structures. Records with an inconclusive call do not appear. The source made the active and inactive calls. Unless noted, the call rests on the fitted dose curve; in most records, active means well fitted curve in the direction sought with a large enough effect; inconclusive means small, poorly fitted or top-dose-only effect, or another doubt; inactive means no such curve, though single readings can be large; an effect the other way counts as inactive or inconclusive.

Sequence of Thyrotropin-releasing hormone receptor (Homo sapiens) (P34981 whole entry, looked up): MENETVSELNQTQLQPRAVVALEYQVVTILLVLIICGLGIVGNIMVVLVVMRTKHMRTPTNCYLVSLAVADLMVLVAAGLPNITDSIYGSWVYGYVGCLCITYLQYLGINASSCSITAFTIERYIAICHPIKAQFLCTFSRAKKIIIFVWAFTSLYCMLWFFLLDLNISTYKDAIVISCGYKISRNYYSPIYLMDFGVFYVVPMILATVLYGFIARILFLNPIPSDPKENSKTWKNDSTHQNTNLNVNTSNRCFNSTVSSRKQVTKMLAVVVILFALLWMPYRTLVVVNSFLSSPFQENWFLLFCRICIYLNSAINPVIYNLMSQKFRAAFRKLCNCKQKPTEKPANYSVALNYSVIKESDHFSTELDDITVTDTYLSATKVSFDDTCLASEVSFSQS
Sequence of Thyrotropin receptor (Homo sapiens) (P16473 whole entry, looked up): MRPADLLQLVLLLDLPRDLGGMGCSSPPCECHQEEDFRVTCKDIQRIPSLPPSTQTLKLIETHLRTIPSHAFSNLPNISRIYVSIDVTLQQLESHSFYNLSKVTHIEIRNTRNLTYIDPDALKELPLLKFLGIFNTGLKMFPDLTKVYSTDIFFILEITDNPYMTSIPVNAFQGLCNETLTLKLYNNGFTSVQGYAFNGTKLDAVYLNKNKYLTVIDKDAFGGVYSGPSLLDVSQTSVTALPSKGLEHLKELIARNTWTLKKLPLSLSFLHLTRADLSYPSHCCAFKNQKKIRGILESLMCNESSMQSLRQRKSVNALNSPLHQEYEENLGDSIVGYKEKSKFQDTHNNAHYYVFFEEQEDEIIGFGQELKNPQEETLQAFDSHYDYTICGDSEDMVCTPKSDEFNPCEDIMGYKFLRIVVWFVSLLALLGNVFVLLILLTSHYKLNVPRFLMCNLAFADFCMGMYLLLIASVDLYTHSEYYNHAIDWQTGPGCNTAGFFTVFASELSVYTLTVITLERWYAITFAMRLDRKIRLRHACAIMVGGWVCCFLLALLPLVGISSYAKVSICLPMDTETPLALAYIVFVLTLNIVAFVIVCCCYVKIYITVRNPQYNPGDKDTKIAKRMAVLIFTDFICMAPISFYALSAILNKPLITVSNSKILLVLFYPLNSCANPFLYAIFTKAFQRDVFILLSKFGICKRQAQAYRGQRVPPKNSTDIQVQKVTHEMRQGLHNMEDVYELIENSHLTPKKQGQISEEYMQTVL
Sequence of M-phase phosphoprotein 8 (Homo sapiens) (Q99549 whole entry, looked up): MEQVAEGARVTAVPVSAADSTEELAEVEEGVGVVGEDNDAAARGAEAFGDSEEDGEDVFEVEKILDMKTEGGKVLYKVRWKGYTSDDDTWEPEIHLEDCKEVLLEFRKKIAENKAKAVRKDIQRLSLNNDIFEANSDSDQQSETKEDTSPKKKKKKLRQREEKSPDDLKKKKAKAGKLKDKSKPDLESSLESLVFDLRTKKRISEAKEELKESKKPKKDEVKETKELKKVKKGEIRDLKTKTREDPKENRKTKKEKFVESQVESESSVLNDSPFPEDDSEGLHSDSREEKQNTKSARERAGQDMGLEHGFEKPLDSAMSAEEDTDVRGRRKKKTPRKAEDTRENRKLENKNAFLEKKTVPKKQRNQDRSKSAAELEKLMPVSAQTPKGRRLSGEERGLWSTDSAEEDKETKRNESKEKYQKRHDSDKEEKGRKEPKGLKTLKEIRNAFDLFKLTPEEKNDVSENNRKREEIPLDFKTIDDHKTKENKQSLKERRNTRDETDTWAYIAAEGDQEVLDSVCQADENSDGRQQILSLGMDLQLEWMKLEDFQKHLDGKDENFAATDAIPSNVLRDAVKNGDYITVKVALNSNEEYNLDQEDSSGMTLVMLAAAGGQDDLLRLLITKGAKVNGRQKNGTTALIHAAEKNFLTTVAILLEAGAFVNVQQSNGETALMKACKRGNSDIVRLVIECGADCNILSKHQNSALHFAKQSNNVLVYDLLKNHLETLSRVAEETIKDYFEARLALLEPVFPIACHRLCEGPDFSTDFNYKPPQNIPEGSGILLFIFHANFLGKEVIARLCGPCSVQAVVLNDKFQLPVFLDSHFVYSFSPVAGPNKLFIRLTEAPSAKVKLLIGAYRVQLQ
Sequence of Cytochrome P450 2D6 (Homo sapiens) (P10635 whole entry, looked up): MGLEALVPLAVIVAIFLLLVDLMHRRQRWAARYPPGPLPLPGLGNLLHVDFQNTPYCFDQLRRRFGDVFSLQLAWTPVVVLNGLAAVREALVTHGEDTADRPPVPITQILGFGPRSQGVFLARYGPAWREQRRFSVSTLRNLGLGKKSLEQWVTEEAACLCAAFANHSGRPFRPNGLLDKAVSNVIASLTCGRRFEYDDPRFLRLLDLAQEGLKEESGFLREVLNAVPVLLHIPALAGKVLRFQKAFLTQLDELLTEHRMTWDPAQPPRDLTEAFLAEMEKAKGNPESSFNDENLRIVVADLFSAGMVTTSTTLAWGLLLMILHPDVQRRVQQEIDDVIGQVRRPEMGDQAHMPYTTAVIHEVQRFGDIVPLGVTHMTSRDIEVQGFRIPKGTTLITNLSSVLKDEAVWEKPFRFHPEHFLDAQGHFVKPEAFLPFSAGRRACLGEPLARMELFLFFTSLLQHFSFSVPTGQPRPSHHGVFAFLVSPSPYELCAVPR
Sequence of RecQ-like DNA helicase BLM (Homo sapiens) (P54132 whole entry, looked up): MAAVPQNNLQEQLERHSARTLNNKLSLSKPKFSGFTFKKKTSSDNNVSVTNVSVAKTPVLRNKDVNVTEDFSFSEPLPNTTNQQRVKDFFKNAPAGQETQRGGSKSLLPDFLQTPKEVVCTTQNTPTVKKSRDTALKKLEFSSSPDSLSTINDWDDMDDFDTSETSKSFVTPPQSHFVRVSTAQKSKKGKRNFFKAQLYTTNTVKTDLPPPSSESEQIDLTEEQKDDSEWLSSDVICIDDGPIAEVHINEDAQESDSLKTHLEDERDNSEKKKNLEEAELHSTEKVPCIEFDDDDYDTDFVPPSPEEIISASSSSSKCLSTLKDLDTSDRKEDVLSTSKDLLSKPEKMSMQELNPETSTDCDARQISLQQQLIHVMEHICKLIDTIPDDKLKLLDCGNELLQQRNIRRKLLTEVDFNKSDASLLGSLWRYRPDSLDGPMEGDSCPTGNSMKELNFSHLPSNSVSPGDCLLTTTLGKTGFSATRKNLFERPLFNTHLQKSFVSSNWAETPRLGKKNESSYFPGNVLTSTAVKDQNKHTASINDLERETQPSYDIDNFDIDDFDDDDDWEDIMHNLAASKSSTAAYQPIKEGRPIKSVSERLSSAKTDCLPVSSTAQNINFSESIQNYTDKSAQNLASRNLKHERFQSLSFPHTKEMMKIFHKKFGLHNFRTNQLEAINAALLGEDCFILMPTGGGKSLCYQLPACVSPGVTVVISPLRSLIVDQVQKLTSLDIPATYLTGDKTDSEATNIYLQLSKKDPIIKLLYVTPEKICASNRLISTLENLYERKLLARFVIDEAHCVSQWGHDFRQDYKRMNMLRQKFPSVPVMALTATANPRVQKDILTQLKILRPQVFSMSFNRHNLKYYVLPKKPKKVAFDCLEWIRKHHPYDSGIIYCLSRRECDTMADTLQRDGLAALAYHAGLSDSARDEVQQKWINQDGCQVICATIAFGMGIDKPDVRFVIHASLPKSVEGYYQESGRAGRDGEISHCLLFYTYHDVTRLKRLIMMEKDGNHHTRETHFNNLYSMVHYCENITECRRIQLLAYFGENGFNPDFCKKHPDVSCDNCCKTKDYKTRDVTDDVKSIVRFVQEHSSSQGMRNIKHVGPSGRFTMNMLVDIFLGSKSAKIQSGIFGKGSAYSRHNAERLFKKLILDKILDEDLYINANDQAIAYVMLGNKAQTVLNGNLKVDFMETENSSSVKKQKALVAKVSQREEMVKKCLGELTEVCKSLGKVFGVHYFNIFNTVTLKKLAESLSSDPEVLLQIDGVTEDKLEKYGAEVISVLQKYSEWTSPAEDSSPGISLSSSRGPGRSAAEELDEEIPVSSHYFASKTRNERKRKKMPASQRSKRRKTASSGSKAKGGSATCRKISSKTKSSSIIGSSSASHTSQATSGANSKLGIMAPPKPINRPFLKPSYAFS
Sequence of Guanine nucleotide-binding protein G(i) subunit alpha-1 (Homo sapiens) (P63096 whole entry, looked up): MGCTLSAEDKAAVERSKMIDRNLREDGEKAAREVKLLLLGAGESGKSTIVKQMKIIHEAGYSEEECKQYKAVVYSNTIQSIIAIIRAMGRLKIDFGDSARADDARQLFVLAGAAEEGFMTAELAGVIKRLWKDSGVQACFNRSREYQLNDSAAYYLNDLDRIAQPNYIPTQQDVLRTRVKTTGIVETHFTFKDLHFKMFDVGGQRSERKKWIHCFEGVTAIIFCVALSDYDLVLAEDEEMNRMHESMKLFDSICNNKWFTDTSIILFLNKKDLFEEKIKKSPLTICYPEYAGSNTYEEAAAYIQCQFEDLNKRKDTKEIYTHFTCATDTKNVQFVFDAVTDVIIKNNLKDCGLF
Sequence of Galactokinase (Homo sapiens) (P51570 whole entry, looked up): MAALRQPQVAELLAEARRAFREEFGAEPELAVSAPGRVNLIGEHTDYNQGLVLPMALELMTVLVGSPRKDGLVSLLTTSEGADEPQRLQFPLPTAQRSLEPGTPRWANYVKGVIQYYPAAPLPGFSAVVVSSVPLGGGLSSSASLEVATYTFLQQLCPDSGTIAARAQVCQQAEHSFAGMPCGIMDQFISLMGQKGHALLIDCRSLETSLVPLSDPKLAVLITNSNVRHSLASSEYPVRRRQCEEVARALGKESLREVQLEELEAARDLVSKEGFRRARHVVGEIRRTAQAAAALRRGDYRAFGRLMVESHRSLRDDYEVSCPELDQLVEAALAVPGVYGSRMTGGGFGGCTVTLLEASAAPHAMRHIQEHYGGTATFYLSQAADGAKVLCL

Take `CC(C)=CCC/C(C)=C/CC/C(C)=C/CSc1ccccc1C(=O)O`: the call in assay [1], in assay [7], in assay [11], in [13] and in assay [14] was inactive. Besides, the Potency result in assay [2], in assay [4] and in [5] was “inactive” in each case. Besides, the Potency in [3] was 11.2 µM (active); in assay [6], 11.2 µM (active); in assay [8] it was 31.6 µM (active); in [9], 11.2 µM (active); in assay [10], 56.2 µM (active). Also, the activation in [12] is 1.12% (inactive).

With `CC1(C)N=C(N)N=C(N)N1c1ccc(Cl)cc1`, in [15], the parasite growth, % of DMSO control came out at 5.76%. Also, the parasite growth remaining, % of DMSO control (lower = more inhibition) in assay [16] was determined as 13.5%. Moreover, the parasite growth, % of control (lower = inhibition) in [17] was determined as 19.9%. Also, in assay [18], the growth, % of control came to 2.49%.

Turning to `CCC(=O)O[C@H]1CC[C@H]2[C@@H]3CCc4cc(O)ccc4[C@H]3CC[C@]12C`, the Potency in assay [19] was 27.8 µM (active).

On to `COc1cc(/C=C(\C#N)C(N)=O)cc(CSc2nc3ccccc3s2)c1O`, for which, in assay [20], the Potency is 0.0251 µM (active).
